Experimental data as given in PubChem BioAssay (EPA / NIEHS).
Results filed as inconclusive are left out. Calls of active or inactive are those of the source. Rule for the calls: active = hit-call score of the fitted dose curve at least 0.9, where 1 is the maximum; inconclusive = response in the unintended direction; inactive = score below 0.9.

These compounds were tested against rat Neurokinin-1 Receptor (NK1), Tacr1 (gene 24807) (UniProt P14600) (assay: NVS_GPCR_rNK1: NovaScreen (NVS) G Protein-Coupled Receptor Assay for rat Neurokinin-1 Receptor (NK1) (AID 2283309)).
Sequence of rat Neurokinin-1 Receptor (NK1), Tacr1 (gene 24807) (P14600 whole entry, looked up): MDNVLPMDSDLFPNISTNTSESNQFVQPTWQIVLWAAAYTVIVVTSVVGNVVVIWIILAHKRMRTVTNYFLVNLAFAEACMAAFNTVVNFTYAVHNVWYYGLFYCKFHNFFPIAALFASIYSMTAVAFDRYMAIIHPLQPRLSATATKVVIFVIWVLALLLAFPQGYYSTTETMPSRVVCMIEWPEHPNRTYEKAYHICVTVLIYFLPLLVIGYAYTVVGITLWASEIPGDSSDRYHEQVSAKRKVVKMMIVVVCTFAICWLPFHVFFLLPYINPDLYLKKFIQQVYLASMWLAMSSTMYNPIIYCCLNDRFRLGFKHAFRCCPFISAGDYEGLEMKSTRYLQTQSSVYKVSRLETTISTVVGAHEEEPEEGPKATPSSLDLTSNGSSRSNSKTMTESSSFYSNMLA
Summary of the method: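 Competitive radioligand binding to NK1 in rat submaxillary membranes, 1 h incubation, filtration and scintillation read-out. Compounds first screened at 25 uM in duplicate, then concentration-response for actives; signal loss relative to DMSO.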

SMILES	outcome	AC50
C[Si](Cn1cncn1)(c1ccc(F)cc1)c1ccc(F)cc1	inactive	
CNC(=O)ON=C(C)SC		44.1 µM (active)
COc1ccc(C(=CC(=O)N2CCOCC2)c2ccc(Cl)cc2)cc1OC	inactive	
CCOP(=O)(OCC)Oc1cc(C)nc(C(C)C)n1	inactive	
FC(F)C(F)(F)OCC(Cn1cncn1)c1ccc(Cl)cc1Cl (stereo not drawn)	inactive	
CCCOCC(=Nc1ccc(Cl)cc1C(F)(F)F)n1ccnc1	inactive	
CSC1=N[C@@](C)(c2ccccc2)C(=O)N1Nc1ccccc1	inactive	
CC[C@H](C)[C@H]1O[C@]2(C=C[C@@H]1C)C[C@@H]1C[C@@H](C/C=C(\C)[C@@H](O[C@H]3C[C@H](OC)[C@@H](O[C@H]4C[C@H](OC)[C@@H](NC)[C@H](C)O4)[C@H](C)O3)[C@@H](C)/C=C/C=C3\CO[C@@H]4[C@H](O)C(C)=C[C@@H](C(=O)O1)[C@]34O)O2		30.6 µM (active)

The compounds below were run against rat Neurokinin-3 Receptor (NK3), Tacr3 (gene 24808) (UniProt P16177) (assay: NVS_GPCR_rNK3: NovaScreen (NVS) G Protein-Coupled Receptor Assay for rat Neurokinin-3 Receptor (NK3) (AID 2283310)).
Sequence of rat Neurokinin-3 Receptor (NK3), Tacr3 (gene 24808) (P16177 whole entry, looked up): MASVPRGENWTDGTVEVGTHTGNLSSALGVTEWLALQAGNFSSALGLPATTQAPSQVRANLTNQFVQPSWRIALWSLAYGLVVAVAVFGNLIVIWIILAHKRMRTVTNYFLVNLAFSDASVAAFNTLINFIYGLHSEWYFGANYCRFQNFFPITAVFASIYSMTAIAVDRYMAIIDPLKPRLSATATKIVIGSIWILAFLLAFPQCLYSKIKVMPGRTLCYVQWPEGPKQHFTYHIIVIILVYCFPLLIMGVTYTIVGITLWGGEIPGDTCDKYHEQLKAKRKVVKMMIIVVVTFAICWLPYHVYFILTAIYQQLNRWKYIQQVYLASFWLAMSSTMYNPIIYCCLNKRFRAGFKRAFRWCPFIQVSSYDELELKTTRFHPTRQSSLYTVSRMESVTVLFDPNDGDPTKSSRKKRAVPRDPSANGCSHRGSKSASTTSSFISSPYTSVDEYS
Procedure: NVS_GPCR_rNK3 is a biochemical, single-readout assay that uses extracted gene-proteins from Rat cortical membranes in a tissue-based cell-free assay. Measurements were taken 2 hours after chemical dosing in a 48-well plate.NVS_GPCR_rNK3 is one of one assay component(s) measured or calculated from the NVS_GPCR_rNK3 assay. It is designed to make measurements of radioligand binding, a form of binding reporter, as detected with scintillation counting signals by Filter-based radiodetection technology.Data from the assay component NVS_GPCR_rNK3 was analyzed into 1 assay endpoint. This assay endpoint, NVS_GPCR_rNK3, was analyzed in the positive analysis fitting direction relative to DMSO as the negative control and baseline of activity. Using a type of binding reporter, loss-of-signal activity can be used to understand changes in the binding as they relate to the gene Tacr3. Furthermore, this assay endpoint can be referred to as a primary readout, because the performed assay has only produced 1 assay endpoint. To generalize the intended target to other relatable targets, this assay endpoint is annotated to the gpcr intended target family, where the subfamily is rhodopsin-like receptor.
(§1) Binding assays used specific radioligands (tritiated, iodinated) with non-radioactive competitive displacement ligands in agonist or antagonist protocols (as indicated) and various reference compounds and inhibitors to titrate specific binding to receptors and transporters. Most enzyme assays (CYPs, kinases, phosphatases, proteases, HDACs) used recombinant protein and specific substrates (fluorescence mostly, some colorimetric and radioactive) and inhibitors, followed by a biochemical separation of substrate and product. All assays for the biochemical HTS were initially run in duplicate at a single concentration (10 uM for CYP450 assays and 25 uM for all others). Assay-chemical combinations meeting a pre-defined threshold (e.g., 30% inhibition and other criteria defined below) were then run in singleton concentration-response format with maximum concentration of 20 uM for CYPs and 50 uM for all others. Each assay was run with positive and negative controls, and concurrent controls on every plate. The follow-up (secondary) screen tested active chemical-pairs in concentration series, as well as a few additional assays not tested in the primary screen, some selected negative inactives, and several cases re-run in the concentration series for confirmatory purposes.

SMILES	outcome
C[Si](Cn1cncn1)(c1ccc(F)cc1)c1ccc(F)cc1	inactive
CN(C)C(=O)Nc1cccc(C(F)(F)F)c1	inactive
CCCOCC(=Nc1ccc(Cl)cc1C(F)(F)F)n1ccnc1	inactive
CCOP(=O)(NC(C)C)Oc1ccc(SC)c(C)c1 (stereo not drawn)	inactive

The compounds below were run against rat Opioid Receptor, Non-selective Sodium (Na+) Binding, Oprm1 (gene 25601) (UniProt P33535) (assay: NVS_GPCR_rOpiate_NonSelectiveNa: NovaScreen (NVS) G Protein-Coupled Receptor Assay for rat Opioid Receptor, Non-selective Sodium (Na+) Binding (AID 2283311)).
Sequence of rat Opioid Receptor, Non-selective Sodium (Na+) Binding, Oprm1 (gene 25601) (P33535 whole entry, looked up): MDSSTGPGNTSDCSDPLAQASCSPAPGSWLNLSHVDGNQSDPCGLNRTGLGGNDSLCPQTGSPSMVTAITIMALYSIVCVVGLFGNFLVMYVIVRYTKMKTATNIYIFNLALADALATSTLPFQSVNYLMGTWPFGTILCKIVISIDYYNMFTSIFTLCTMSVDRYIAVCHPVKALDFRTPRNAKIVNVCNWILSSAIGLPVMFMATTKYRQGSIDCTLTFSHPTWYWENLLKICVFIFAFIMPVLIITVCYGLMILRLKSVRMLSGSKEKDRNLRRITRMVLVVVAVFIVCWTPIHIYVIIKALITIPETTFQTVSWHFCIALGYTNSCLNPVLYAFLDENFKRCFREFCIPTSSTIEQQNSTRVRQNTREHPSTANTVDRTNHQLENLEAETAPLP
Summary of the method: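 Filtration radioligand binding on rat forebrain membrane preparations, read 1.5 h after dosing. Single-concentration 25 µM primary screen in duplicate, followed by singleton concentration series to 50 µM max for actives; DMSO baseline.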

SMILES	AC50	outcome
CCc1cccc(C)c1N(C(=O)CCl)C(C)COC (stereo not drawn)	12.4 µM (active)	
COc1ccc(C(=CC(=O)N2CCOCC2)c2ccc(Cl)cc2)cc1OC		inactive
CCCSP(=O)(OCC)SCCC		inactive
CCOP(=S)(OCC)Oc1ccc([N+](=O)[O-])cc1		inactive

What follows are compounds tested against human Neonicotinoid receptor (NNR), CHRNA2 (gene 1135) (UniProt Q15822) (assay: NVS_LGIC_hNNR_NBungSens: NovaScreen (NVS) Ligand-Gated Ion Channel Assay for human Neonicotinoid receptor (NNR) (AID 2283313)).
Sequence of human Neonicotinoid receptor (NNR), CHRNA2 (gene 1135) (Q15822 whole entry, looked up): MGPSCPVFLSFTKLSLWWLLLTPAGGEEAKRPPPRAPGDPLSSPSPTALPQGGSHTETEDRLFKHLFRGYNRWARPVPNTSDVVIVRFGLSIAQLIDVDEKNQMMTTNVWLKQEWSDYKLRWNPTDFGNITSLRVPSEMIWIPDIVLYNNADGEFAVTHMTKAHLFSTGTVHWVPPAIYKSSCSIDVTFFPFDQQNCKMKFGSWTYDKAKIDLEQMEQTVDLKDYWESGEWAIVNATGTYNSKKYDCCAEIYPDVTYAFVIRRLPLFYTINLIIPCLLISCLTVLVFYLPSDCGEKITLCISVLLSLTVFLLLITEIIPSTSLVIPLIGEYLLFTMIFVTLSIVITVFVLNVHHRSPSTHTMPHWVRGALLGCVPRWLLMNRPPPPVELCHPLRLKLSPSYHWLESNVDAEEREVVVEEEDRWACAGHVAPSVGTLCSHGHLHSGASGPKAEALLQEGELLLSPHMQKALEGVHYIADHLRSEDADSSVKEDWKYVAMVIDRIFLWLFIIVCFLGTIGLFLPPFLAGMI
Summary of the method: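 Compounds first screened in duplicate at 25 uM, then actives re-tested in single-replicate dose series up to 50 uM. Binding measured as displacement of specific radioligand from neuroblastoma membrane receptors after 2 h, scintillation read on filters.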

SMILES	outcome	AC50
CSc1nnc(C(C)(C)C)c(=O)n1N	inactive	
S=C1NCCN1	inactive	
C[N+]1(C)CCCCC1		11.2 µM (active)
CC(=NC#N)N(C)Cc1ccc(Cl)nc1		4.61 µM (active)

What follows are compounds tested against rat Somatostatin Receptor (SST), Sstr1 (gene 25033) (UniProt P28646) (assay: NVS_GPCR_rSST: NovaScreen (NVS) G Protein-Coupled Receptor Assay for rat Somatostatin Receptor (SST) (AID 2283314)).
Sequence of rat Somatostatin Receptor (SST), Sstr1 (gene 25033) (P28646 whole entry, looked up): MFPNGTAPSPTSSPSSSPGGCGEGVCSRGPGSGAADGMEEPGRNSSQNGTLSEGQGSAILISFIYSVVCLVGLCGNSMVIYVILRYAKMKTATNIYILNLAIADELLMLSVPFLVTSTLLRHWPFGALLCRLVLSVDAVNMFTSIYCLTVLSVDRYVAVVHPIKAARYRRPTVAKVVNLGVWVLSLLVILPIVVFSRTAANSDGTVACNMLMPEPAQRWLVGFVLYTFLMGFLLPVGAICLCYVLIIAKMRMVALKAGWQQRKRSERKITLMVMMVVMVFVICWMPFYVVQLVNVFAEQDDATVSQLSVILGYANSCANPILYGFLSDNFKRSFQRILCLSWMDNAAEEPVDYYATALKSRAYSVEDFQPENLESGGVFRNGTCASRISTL
Summary of the method: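 Single-concentration duplicate screen (25 uM), then concentration-response up to 50 uM for chemicals passing a threshold such as 30% inhibition. Membranes came from rat forebrain. Binding was measured 1 h post-dose by filter radiodetection and scintillation, relative to DMSO.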

SMILES	outcome	AC50
CC(C)=CC1C(C(=O)OCN2C(=O)C3=C(CCCC3)C2=O)C1(C)C (stereo not drawn)	inactive	
N#CSCSC#N	inactive	
CC[C@H](C)[C@H]1O[C@]2(C=C[C@@H]1C)C[C@@H]1C[C@@H](C/C=C(\C)[C@@H](O[C@H]3C[C@H](OC)[C@@H](O[C@H]4C[C@H](OC)[C@@H](NC)[C@H](C)O4)[C@H](C)O3)[C@@H](C)/C=C/C=C3\CO[C@@H]4[C@H](O)C(C)=C[C@@H](C(=O)O1)[C@]34O)O2		2.49 µM (active)

These compounds were tested against rat Neonicotinoid receptor (NNR), Chrna7 (gene 25302) (UniProt Q05941) (assay: NVS_LGIC_rNNR_BungSens: NovaScreen (NVS) Ligand-Gated Ion Channel Assay for rat Neonicotinoid receptor (NNR) (AID 2283315)).
Sequence of rat Neonicotinoid receptor (NNR), Chrna7 (gene 25302) (Q05941 whole entry, looked up): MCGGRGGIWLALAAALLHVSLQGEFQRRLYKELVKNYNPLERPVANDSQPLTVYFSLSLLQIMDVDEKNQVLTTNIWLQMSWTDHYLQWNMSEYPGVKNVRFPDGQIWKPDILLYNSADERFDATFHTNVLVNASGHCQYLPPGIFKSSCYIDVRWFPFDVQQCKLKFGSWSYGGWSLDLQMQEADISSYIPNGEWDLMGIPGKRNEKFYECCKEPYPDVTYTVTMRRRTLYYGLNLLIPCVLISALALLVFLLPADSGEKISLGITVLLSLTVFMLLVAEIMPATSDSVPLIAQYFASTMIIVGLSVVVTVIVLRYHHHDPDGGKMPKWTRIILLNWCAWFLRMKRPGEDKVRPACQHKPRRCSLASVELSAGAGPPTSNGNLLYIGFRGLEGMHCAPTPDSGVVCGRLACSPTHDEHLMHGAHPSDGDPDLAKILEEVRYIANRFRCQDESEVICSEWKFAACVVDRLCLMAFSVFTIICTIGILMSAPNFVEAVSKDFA
Procedure: NVS_LGIC_rNNR_BungSens is a biochemical, single-readout assay that uses extracted gene-proteins from Rat cortical membranes in a tissue-based cell-free assay. Measurements were taken 2.5 hours after chemical dosing in a 48-well plate.NVS_LGIC_rNNR_BungSens is one of one assay component(s) measured or calculated from the NVS_LGIC_rNNR_BungSens assay. It is designed to make measurements of radioligand binding, a form of binding reporter, as detected with scintillation counting signals by Filter-based radiodetection technology.Data from the assay component NVS_LGIC_rNNR_BungSens was analyzed into 1 assay endpoint. This assay endpoint, NVS_LGIC_rNNR_BungSens, was analyzed in the positive analysis fitting direction relative to DMSO as the negative control and baseline of activity. Using a type of binding reporter, loss-of-signal activity can be used to understand changes in the binding as they relate to the gene Chrna7. Furthermore, this assay endpoint can be referred to as a primary readout, because the performed assay has only produced 1 assay endpoint. To generalize the intended target to other relatable targets, this assay endpoint is annotated to the ion channel intended target family, where the subfamily is ligand-gated ion channel.
as §1, with “Assay-chemical combinations meeting a pre-defined threshold (e.g., 30% inhibition and other criteria defined below) were then run in singleton concentration-response format with maximum concentration of 20 uM for CYPs and 50 uM for all others.” left out

SMILES	outcome	AC50
CCOP(=O)(OCC)Oc1cc(C)nc(C(C)C)n1	inactive	
C[N+]1(C)CCCCC1		6.52 µM (active)
Cc1ccn2nc(S(=O)(=O)Nc3c(F)cccc3F)nc2n1	inactive	
CC(=NC#N)N(C)Cc1ccc(Cl)nc1		8.03 µM (active)
CCCOc1nn(C(=O)NS(=O)(=O)c2ccccc2C(=O)OC)c(=O)n1C	inactive	
